aSyn UTR inh = 5' untranslated region of α-synuclein, MLPCN primary screen | 300,000 tested, 0.82% active | alpha-synuclein 5'UTR reporter, inhibitor activity | inhibition, % (tested at 7.5 µM); in the data active = inhibition above about 60%;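 also: H4 neuroglioblastoma cells stably carrying SNCA 5'UTR luciferase fusion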
APP 5UTR inh = APP translation inhibition; inhibition, % at 2 µM; AID 1285; 190,000 tested, 0.82% active; SH-SY5Y APP 5'UTR-luciferase reporter, luminescence;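 active = inhibition above a set limit, derived from the sample mean plus 3 SD, cut at about 45% in these data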
BaF3 tox = parental Ba/F3 viability inhibition as JAK2V617F counter-screen. inhibition, % at 5.6 µM. 220,000 tested, 1.1% active. CellTiter-Glo ATP luminescence;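 active = inhibition above a per-campaign cutoff, the mean inhibition of all tested compounds plus 3 SD, cut at about 27% in these data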
Ba/F3 V617F tox = loss of viability in JAK2V617F-driven Ba/F3 cells; Ba/F3 EpoR-JAK2V617F viability, ATP luminescence; AID 1446; 220,000 tested, 1.1% active; inhibition, % at 5.6 µM;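 active = inhibition above the campaign mean plus 3 SD over all tested compounds, cut at about 24% in these data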;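 also: cytokine-independent growth of Ba/F3 cells driven by EpoR plus mutant JAK2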
KLF5 inh = kruppel-like factor 5 inhibition; DLD-1 KLF5 promoter-luciferase reporter, luminescence; 290,000 tested, 0.23% active; AID 1700; inhibition, % at 5 µM;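 active = inhibition above a per-plate limit of that plate's mean compound inhibition plus 3 SD, cut at about 60% in these data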;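 also: higher means less KLF5 promoter-driven luciferase light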
IEC-6 tox = kills IEC-6 intestinal cells in KLF5 counter-screen. inhibition, % at 5 µM. AID 1825. IEC-6 cytotoxicity, luminescence viability. 290,000 tested, 0.78% active; in the data active = inhibition above about 22%
A number is an active result. Compounds with a hit are over-represented: about 2.2% of the library has one in this group of screens.

Results for C#CCn1cc(/C=N/NC(=O)COc2cccc3cccnc23)c2ccccc21 ?
aSyn UTR inh: inactive; APP 5UTR inh: inactive; BaF3 tox: inactive; Ba/F3 V617F tox: inactive; KLF5 inh: inactive; IEC-6 tox: inactive

How did COc1ccc(N=CC2=C(O)c3ccccc3C2=O)c(OC)c1 do in these assays?
aSyn UTR inh: 62.5; APP 5UTR inh: inactive; BaF3 tox: inactive; Ba/F3 V617F tox: inactive; KLF5 inh: inactive; IEC-6 tox: inactive

How did O=c1c(Cl)c(Cl)cnn1Cc1ccccc1Cl do in these assays?
aSyn UTR inh: inactive; APP 5UTR inh: 92; BaF3 tox: inactive; Ba/F3 V617F tox: inactive; KLF5 inh: inactive; IEC-6 tox: inactive

Results for COc1cc(C2C(C#N)=C(N)Oc3cc(O)ccc32)cc2c1OCO2 (stereo not given) ?
aSyn UTR inh: inactive; APP 5UTR inh: inactive; BaF3 tox: inactive; Ba/F3 V617F tox: inactive; KLF5 inh: inactive; IEC-6 tox: inactive

How did O=C(COc1ccc(Oc2ccccc2)cc1)NCc1cn2ccccc2n1 do in these assays?
aSyn UTR inh: 62.4; APP 5UTR inh: inactive; BaF3 tox: 26.6; Ba/F3 V617F tox: 31.1; KLF5 inh: inactive; IEC-6 tox: 37.4

Results for CCOc1ccc(C(=O)NCC(=O)N2CCCC2)cc1 ?
aSyn UTR inh: inactive; KLF5 inh: inactive; IEC-6 tox: inactive

How did CCCCCC(=O)NC(=S)Nc1ccccc1C(=O)OC do in these assays?
aSyn UTR inh: inactive; APP 5UTR inh: 72; BaF3 tox: inactive; Ba/F3 V617F tox: inactive; KLF5 inh: inactive; IEC-6 tox: inactive

How did COc1ccc(Nc2nc(N3CCCCC3)c3ccccc3n2)cc1 do in these assays?
aSyn UTR inh: inactive; APP 5UTR inh: inactive; BaF3 tox: 35.0; Ba/F3 V617F tox: inactive; KLF5 inh: inactive; IEC-6 tox: inactive

What do the screens show for `Cc1cc(=O)[nH]c(N=N/C(=N/Nc2ccccc2C)c2ccccc2)n1`?
aSyn UTR inh: 82; APP 5UTR inh: inactive; BaF3 tox: inactive; Ba/F3 V617F tox: inactive; KLF5 inh: inactive; IEC-6 tox: inactive

What do the screens show for `O=C(Nc1ccc(OC(=O)c2ccco2)cc1)c1ccco1`?
aSyn UTR inh: inactive; APP 5UTR inh: inactive; BaF3 tox: inactive; Ba/F3 V617F tox: inactive; KLF5 inh: inactive; IEC-6 tox: inactive

What do the screens show for `Cc1ccc(C(=O)Nc2cc3ccccc3oc2=O)cc1`?
aSyn UTR inh: 111; APP 5UTR inh: 66; BaF3 tox: inactive; Ba/F3 V617F tox: inactive; KLF5 inh: inactive; IEC-6 tox: inactive

What do the screens show for `CC1(C)Cc2c(sc3nc4n(-c5ccccc5)cnn4c(=O)c23)CO1`?
aSyn UTR inh: inactive; BaF3 tox: inactive; Ba/F3 V617F tox: inactive; KLF5 inh: inactive; IEC-6 tox: inactive

What do the screens show for `Cc1ccc(S(=O)(=O)N2CCC(C(=O)N3CCC3)CC2)cc1`?
aSyn UTR inh: inactive; KLF5 inh: inactive; IEC-6 tox: inactive

Results for CCOc1ccc(NC(C(=O)Nc2cccc(C(C)=O)c2)c2ccccc2)cc1 (stereo not given) ?
aSyn UTR inh: inactive; APP 5UTR inh: inactive; BaF3 tox: 53.7; Ba/F3 V617F tox: 50.7; KLF5 inh: inactive; IEC-6 tox: inactive

Results for Cc1ccc2nc(-c3ccc(N)cc3)sc2c1 ?
aSyn UTR inh: 90; BaF3 tox: inactive; Ba/F3 V617F tox: inactive; KLF5 inh: inactive; IEC-6 tox: inactive

How did COc1ccc(C2c3ccc4ccccc4c3Oc3ncn(CCN4CCOCC4)c(=N)c32)cc1 (stereo not given) do in these assays?
aSyn UTR inh: inactive; APP 5UTR inh: inactive; BaF3 tox: inactive; Ba/F3 V617F tox: inactive; KLF5 inh: inactive; IEC-6 tox: inactive

How did CCCCn1c(N)c(N(CC(C)C)C(=O)c2ccc(Br)s2)c(=O)[nH]c1=O do in these assays?
aSyn UTR inh: inactive; KLF5 inh: inactive; IEC-6 tox: inactive

Results for Cc1ccc2nc(-c3ccc(O)c(O)c3)cn2c1 ?
aSyn UTR inh: inactive; KLF5 inh: inactive; IEC-6 tox: inactive

Results for Nn1c(SCC(=O)NCCCc2ccccc2)nnc1-c1cccnc1 ?
aSyn UTR inh: inactive; BaF3 tox: inactive; Ba/F3 V617F tox: inactive; KLF5 inh: inactive; IEC-6 tox: inactive

Results for Cc1ccc(S(=O)(=O)N(C)CC(=O)N2CC(C)OC(C)C2)cc1 (stereo not given) ?
aSyn UTR inh: inactive; KLF5 inh: inactive; IEC-6 tox: inactive

What do the screens show for `Cc1nn(-c2ccccc2)c(C)c1NC(=O)COC(=O)c1ccccc1OC(F)F`?
aSyn UTR inh: inactive; KLF5 inh: inactive; IEC-6 tox: inactive

What do the screens show for `CCc1nc(SCC(=O)O)c(C#N)cc1C`?
aSyn UTR inh: inactive; APP 5UTR inh: inactive; BaF3 tox: inactive; Ba/F3 V617F tox: inactive; KLF5 inh: inactive; IEC-6 tox: inactive

Screening data as filed in PubChem BioAssay.
